Screening data deposited in PubChem BioAssay by National Center for Advancing Translational Sciences (NCATS).
D1 antag – blocks dopamine activation of the human D1 receptor; activity change, negative = inhibition, % at 10 µM; 360,000 tested, 3.2% active; AID 504652; P21728; HEK293 TREx D1 cells, calcium flux, dopamine EC80; active compounds read low; in the data active = activity change below about -30%
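Compound effects on dopamine-evoked calcium signalling were measured in tetracycline-induced HEK293 Trex D1 cells. Dopamine at EC80 followed a 180 s compound pre-read, and fluorescence was tracked kinetically for 180 s more.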
D3 ag – agonists of human D3 dopamine receptor; P35462; D3R DiscoveRx beta-arrestin cells, luminescence, 90 min; max activation, %; 410,000 tested, 0.58% active; in the data active = max activation above about 30%
Target sequence (P35462 whole entry, looked up): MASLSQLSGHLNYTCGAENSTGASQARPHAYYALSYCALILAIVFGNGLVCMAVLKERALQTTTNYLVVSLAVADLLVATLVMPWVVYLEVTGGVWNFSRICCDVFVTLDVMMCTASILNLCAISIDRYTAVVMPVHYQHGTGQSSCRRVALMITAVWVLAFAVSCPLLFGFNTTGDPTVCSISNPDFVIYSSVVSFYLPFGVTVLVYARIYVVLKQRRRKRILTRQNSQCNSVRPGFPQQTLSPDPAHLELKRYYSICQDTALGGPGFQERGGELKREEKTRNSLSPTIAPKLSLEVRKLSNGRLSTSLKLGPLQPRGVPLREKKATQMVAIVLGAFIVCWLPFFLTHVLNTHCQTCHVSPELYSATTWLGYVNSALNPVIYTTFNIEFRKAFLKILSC
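Agonist mode: compounds and dopamine controls were applied to plated cells for 90 min at 37 degrees C after an overnight attachment at 1500 cells/well. Luminescent read-out followed 30 - 60 minutes at room temperature with DiscoveRx detection reagent.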
DRD3 antagonist – blocks the human D3 dopamine receptor. P35462. D3R cells, DiscoveRx beta-arrestin luminescence, antagonist mode; active compounds read low. max response, negative = inhibition, %. 360,000 tested, 2.5% active. AID 652054; in the data active = max response below about -50%; inconclusive = no clear call, values can overlap the other calls
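Cells plated overnight at 1500 cells/well, then exposed to library compounds with dopamine controls for 90 minutes at 37 degrees C. DiscoveRx reagent added for 30–60 minutes at room temperature; luminescence read, quantitative HTS format.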
ERG-DNA inh – ERG Ets/DNA interaction inhibition | P11308 | fluorescence polarization, His-ERG Ets domain / labelled DNA | Potency, µM (highest dose often 76.9 µM), hits mostly inhibitors | 370,000 tested, 0.028% active; active = well fitted inhibition curve with a large enough effect in the polarisation, with a control signal flat; inconclusive = small, poorly fitted or top-dose-only effect, or effect the other way, or a change in a side signal; inactive = no such curve, though single readings can be large or run the other way; the % refers to the polarisation;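 note: polarization taken with two DNA probes labelled with fluorescein and Texas red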
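His-tagged ERG Ets domain (1 uM in the protein solution; 300mM KCl, 50mM Tris-HCl, 1mM EDTA, 1mM DTT, pH 7.5) received compound, then a probe mix of 5 nM fluorescein-DNA and 100nM Texas-615-DNA. Fluorescence polarization was read for both dyes.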
D1 PAM – human D1 dopamine receptor positive modulation. 360,000 tested, 0.036% active. potentiation, % at 10 µM. P21728. AID 504651. HEK293 TREx D1 cells, calcium flux, dopamine EC20 potentiation; in the data active = potentiation above about 30%
D1 ag – activates the human D1 dopamine receptor | HEK293 T-REx D1 cells, calcium flux, agonist mode | activation, % at 2 µM | AID 504660 | 360,000 tested, 1% active | P21728; in the data active = activation above about 30%
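Agonism was scored from calcium flux recorded over 180 s (1 read/s) after pintool compound addition, following a 10-cycle baseline. Cells were inducible force-coupled HEK293 TREx D1, plated overnight at 30 C and loaded with no-wash calcium dye.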
Each line names hits and unclear results; the compound was inactive in the other large screens; ! = repeats disagree. Compounds with a hit are over-represented: about 6.1% of the library has one in this group of screens.

CNc1nc(C)c(C(C)(C)C)s1	none
c1ccc2c(CCNc3ncnc4nc[nH]c34)c[nH]c2c1	none
Cc1cccc(N2CCN(C(=O)C3CCN(S(=O)(=O)Cc4ccccc4)CC3)CC2)c1C	none (no result: DRD3 antagonist)
COc1cc(/C=N/NC(=O)c2ccc3c(c2)OCCO3)c(Br)c(Br)c1O	none
CNCCCOc1ccc2c(c1)CCC2	none
CC1CCN(CCOc2ccccc2-c2ccccc2)CC1	DRD3 antagonist inconclusive
CCN(CC)S(=O)(=O)c1cccc(NC(=O)CCNC(=O)c2ccccc2Cl)c1	none
Oc1c(CN2CCCCC2)cc(Br)c2cccnc12	DRD3 antagonist -74.4
Cc1cc(NC(=O)CSc2nnc(NC(=O)C3CC(=O)N(c4ccccc4)C3)s2)no1 (stereo unspecified)	D1 antag -46
CCOC(=O)C(=CNc1ccc2c(c1)CCN2C(C)=O)C(=O)OCC	D3 ag 32.4
CCC1(c2ccc(F)cc2)NC(=O)N(CC(=O)N2CCc3ccccc32)C1=O (stereo unspecified)	D1 ag 58 (no result: D1 PAM)
COc1ccc(S(=O)(=O)N2CCC(N3CCN(Cc4ccc(F)cc4)C(=O)C3=O)CC2)cc1	D1 antag -35.9 (no result: DRD3 antagonist)
COc1cc(Cl)cc2c1Sc1ccccc1/C2=C/CCN(C)C	D1 antag -62, DRD3 antagonist -77
O=C1[C@H]2C(c3ccccc3)=NN(c3ccccc3)[C@H]2C(=O)N1c1ccccc1	D1 antag -45
COCCOc1ccc(C(F)(F)F)cc1NC(=O)c1ccc(C)cc1	none
COc1ccc(N2CCN(C(=O)c3nc(SC)ncc3Cl)CC2)cc1	none (no result: DRD3 antagonist)
C[C@@H]1CCN(C(=O)[C@H](CCCN=C(N)N)NS(=O)(=O)c2cccc3c2NC[C@H](C)C3)[C@@H](C(=O)O)C1	D3 ag 95 (no result: D1 antag, DRD3 antagonist, ERG-DNA inh, D1 PAM, D1 ag)
NCCSc1c(-c2ccccc2)[nH]c2ccccc12	D1 antag -37.0
Cc1nc(CS(=O)(=O)c2ccccn2)sc1C(=O)NNC(=O)c1ccccc1	D1 antag -31.8
COc1ccc(CCNC(=O)C2CCN(S(=O)(=O)c3ccc(OC)c(OC)c3)CC2)cc1OC	none
COc1ccc(NC(=O)C2CCCN(S(=O)(=O)c3ccc(C)cc3)C2)cc1OC (stereo unspecified)	none
CN1CCN(C2=Cc3ccccc3Sc3cc(F)c(Cl)cc32)CC1	D1 antag -69.7, DRD3 antagonist inconclusive
CNS(=O)(=O)c1cnccc1N1CCN(c2cccc(Cl)c2)CC1	D1 antag -30.5
O=C(Nc1ncc2c(n1)-c1ccccc1OC2)c1ccccc1Cl	none (no result: D1 antag, D1 PAM, D1 ag)
CC(=O)c1ccc(N2CCN(C(=O)CCCCn3c(=O)[nH]c4ccccc4c3=O)CC2)cc1	D1 antag -32 (no result: DRD3 antagonist)
CCc1ccc(NC(=O)c2nc(S(=O)(=O)Cc3ccccc3)ncc2Cl)cc1	D1 antag -64 (no result: D3 ag, DRD3 antagonist, ERG-DNA inh)
O=c1nc(/C=C/c2ccc(-c3ccc(F)cc3)o2)cc(C(F)(F)F)[nH]1	D1 ag 98 (no result: D3 ag, DRD3 antagonist, ERG-DNA inh)
CC1(C(=O)NCc2cccs2)Cc2c(-c3ccc(C(N)=O)cc3)ccnc2O1 (stereo unspecified)	DRD3 antagonist -71 (no result: D1 antag, ERG-DNA inh, D1 PAM, D1 ag)
O=C(N/N=C/c1cccc([N+](=O)[O-])c1)c1cccs1	none
O=S(=O)(Cc1ccc(Cl)cc1)Nc1ccc(Cl)cn1	none
O=C(CSc1nnc(CNC(=O)c2ccccc2F)o1)c1ccc(Cl)cc1	none
Cc1nc2sc(C(c3cccs3)N3CC(C)CC(C)C3)c(O)n2n1 (stereo unspecified)	none
CCN1CCN(c2ccccc2NC(=O)C(C)Oc2ccc(C(C)=O)cc2)CC1 (stereo unspecified)	D1 antag -49
CCOC(=O)Cc1cc(=O)[nH]n(-c2ccccc2)c1=O	none (no result: D1 antag, D1 PAM, D1 ag)
Cc1ccnc(N/C=C(/NC(=O)c2ccccc2)C(=O)N/N=C\c2ccc(F)cc2)n1	D1 antag -37
CCCNC(=O)CN1C(=O)COc2ccc(S(=O)(=O)N3CCCC3)cc21	none (no result: DRD3 antagonist)
COc1ccc2cc3c(N)c(C(=O)NCc4ccco4)sc3nc2c1	DRD3 antagonist -54.6, ERG-DNA inh inconclusive
Cc1ccc(S(=O)(=O)NCC(=O)Nc2ccc(C(F)(F)F)cc2)cc1	D3 ag 35.1
Clc1ccc(OCCCN2CCCC2)cc1Cl	DRD3 antagonist -66.5
Cc1c([N+](=O)[O-])cc(C(=O)Oc2ccc(Br)cc2C(=S)N2CCCCC2)cc1[N+](=O)[O-]	none
Cn1c(C(=O)NCCCN2CCCCCC2)cc2c(=O)n(C)c3ccccc3c21	none
O=C(CN1CCN(c2ccc(O)cc2)CC1)Nc1ccc(S(=O)(=O)N2CCCC2)cc1	D3 ag 98 (no result: D1 antag, D1 PAM, D1 ag)
Cn1nnnc1SCCCNCc1cccc(OCc2ccc(F)cc2)c1	D1 antag -31.1, D1 ag 149.8 (no result: DRD3 antagonist)
CC1CCCN(c2csc3ccccc3c2=O)C1 (stereo unspecified)	none (no result: DRD3 antagonist)
COc1cc(O)c(C(CCN2CCCC(C)C2)c2ccc3c(c2)OCO3)c(OC)c1 (stereo unspecified)	DRD3 antagonist -67.8
CSc1ccccc1NC(=O)CSc1nnc(CNC(=O)c2ccccc2F)n1C	D1 ag 48 (no result: D1 PAM)
CCCNC(=O)c1ccccc1N1CCN(CCCCN2C(=O)C3CCCCN3C2=O)CC1 (stereo unspecified)	DRD3 antagonist -72
Cc1ccc(NC(=O)Nc2ccccc2)cc1[N+](=O)[O-]	D1 antag -33
Cc1ccc(C)c(NC(=S)N(Cc2cccc(Br)c2)CC2CCC(C(=O)O)CC2)c1 (stereo unspecified)	none
CCOc1ccc(CCNC(=O)CN2C(=O)COc3ccc(S(=O)(=O)N4CCCC4)cc32)cc1	none (no result: DRD3 antagonist)
Cc1ccc(NC(=O)Cc2nnc(SCC(=O)Nc3ccccc3)n2C)cc1	none
CCCn1c(O)c(N=NC(=O)CNC(=O)/C=C/c2ccc(OC)cc2)c2ccccc21	DRD3 antagonist -50
Cc1ccc(NC(=O)NC2CC(=O)N(c3ccc4c(c3)OCCO4)C2)cc1C (stereo unspecified)	none
Cc1ccc(S(=O)(=O)Nc2cccnc2)cc1	none
CCOC(=O)c1ccc(CN(Cc2ccc(C)cc2)S(=O)(=O)c2ccc(F)c(C(=O)Nc3ccc(C)c(F)c3)c2)cc1	D1 antag -46 (no result: DRD3 antagonist)
CN(CC(=O)Nc1ccc(OC(F)(F)F)cc1)C1CCCCC1	none
COc1cc(C(=O)NCCOc2ccccc2)c(Br)c(OC)c1OC	none
